The list is not random: actives were taken first. Their share in the collection is about 4.6%.
D1 potentiator – human D1 dopamine receptor positive modulation | AID 504651 | HEK293 TREx D1 cells, calcium flux, dopamine EC20 potentiation | P21728 | potentiation, % at 10 µM | hit rate 0.036% among 360,000; in the data active means potentiation above about 30%; further: 0% is about no effect
Target sequence (P21728 whole entry, looked up): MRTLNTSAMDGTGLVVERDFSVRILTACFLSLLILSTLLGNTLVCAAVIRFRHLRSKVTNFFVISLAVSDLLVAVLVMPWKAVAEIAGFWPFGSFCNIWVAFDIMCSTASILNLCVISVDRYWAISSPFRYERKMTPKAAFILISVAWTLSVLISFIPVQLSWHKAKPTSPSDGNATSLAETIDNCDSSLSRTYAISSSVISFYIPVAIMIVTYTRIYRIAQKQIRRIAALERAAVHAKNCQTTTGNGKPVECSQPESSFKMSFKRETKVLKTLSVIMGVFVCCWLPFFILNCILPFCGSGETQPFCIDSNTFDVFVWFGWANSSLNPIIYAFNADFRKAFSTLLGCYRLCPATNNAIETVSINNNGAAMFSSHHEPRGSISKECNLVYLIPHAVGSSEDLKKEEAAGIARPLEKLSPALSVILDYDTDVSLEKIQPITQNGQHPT
Epigenetic reg – epigenetic control regulation, reporter derepression. murine LDR cells, GFP reporter derepression, 30 h. hit rate 0.2% among 280,000. Potency, µM (series often up to 53.9 µM), for the others: at the highest dose GFP activation, usual class: activators; active means well fitted activation curve with a large enough effect; further: potency means the concentration at half of the fitted maximal effect; % of control where 0% means no effect; nearly all actives have a fitted effect of over 60% in size
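Murine LDR cells carrying a silenced, genomically integrated CMV-driven GFP reporter were exposed to compound for 30 hours at 37 C. After PBS washes, GFP-positive cells (20–120 um objects) were counted by laser-scanning microplate cytometry.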
D1 ag – agonists of human D1 dopamine receptor | P21728 | HEK293 T-REx D1 cells, calcium flux, agonist mode | activation, % at 2 µM | hit rate 1% among 360,000; further: 0% is about no effect
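Tetracycline-induced HEK293 TREx D1 cells, force-coupled to calcium signalling, were dye-loaded with a no-wash calcium kit. Compound was pin-added after a 10 s baseline. Fluorescence was read kinetically at 1 cycle/s for 180 s, with calcium rises flagged as agonism.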
TRHR enhancer – allosterically enhances the human TRH receptor. P34981. enhancement, % at 2 µM. AID 493056. hit rate 0.66% among 360,000. TRHR cells, fluo-8 calcium fluorescence, EC20 TRH enhancement; in the data active means enhancement above about 30%; further: 0% is about no effect
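Enhancer read-out: after compound pinning and an initial kinetic agonist-mode read, an EC20 of TRH (10 nM final) was injected and fluo-8 calcium signal (Ex 480/Em 530) followed at 1 s/cycle for 100 cycles in TRHR-expressing cells.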
D1 antag – blocks dopamine activation of the human D1 receptor | P21728 | HEK293 TREx D1 cells, calcium flux, dopamine EC80; active compounds read low | activity change, negative = inhibition, % at 10 µM | hit rate 3.2% among 360,000 | AID 504652; in the data active means activity change below about -30%; further: on the % scale 0 is the no-effect control and ±100 the full control effect
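Using tetracycline-induced force-coupled D1 Hek293 cells and a calcium dye, signals were followed for 180 s after compound, then for 180 s after EC80 dopamine, to detect inhibitors.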
TRHR agonist – TRH receptor (human) agonism | P34981 | TRHR cells, calcium flux fluo-8, FDSS agonist mode | activation, % at 2 µM | hit rate 0.18% among 360,000; further: 0% is about no effect
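In this calcium-flux screen, cells bearing human TRHR are dye-loaded with fluo-8, baselined for 10 cycles, then exposed to library compounds; positive kinetic calcium responses during the agonist phase mark hits, with TRH as control.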
The depositor's hits bear a star; ! = not confirmed by another sample; [ ] = another dose, or the depositor's remark. Unless noted, no stated cut-off is given here; in the data, active means activation above about 30%; inactive means the rest.

For COC(=O)c1ccccc1NC(=O)c1nc(-c2ccc(Cl)cc2)n2c1CCCCC2 the results were D1 potentiator -4, Epigenetic reg 0%, D1 ag 0, TRHR enhancer 35*, D1 antag -10 and TRHR agonist 1.
O=C(CSc1nc(=O)[nH]c2c1CCC2)Nc1cc(C(F)(F)F)ccc1Cl was read as D1 potentiator -2, Epigenetic reg 0%, D1 ag -1, TRHR enhancer 5 and TRHR agonist 0.
For Cc1nnc(N2C(=O)C(O)=C(C(=O)c3ccco3)C2c2ccc(C(C)C)cc2)s1 (centres undefined) the results were D1 potentiator -2, Epigenetic reg -8%, D1 ag 51*, TRHR enhancer -2, D1 antag -3 and TRHR agonist 15.
For O=[N+]([O-])c1ccc(NCc2ccccc2)nc1 the results were D1 potentiator -11, Epigenetic reg -3%, D1 ag 4, TRHR enhancer -1, D1 antag -35* and TRHR agonist -1.
For Cc1ccc(-n2[nH]c(C)c(C=Nc3ccc(Br)cn3)c2=O)cc1 the results were D1 potentiator -8, Epigenetic reg -2%, D1 ag 2, TRHR enhancer 0, D1 antag -33* and TRHR agonist 0.
For Cn1c(NCCCCO)nc2c1c(=O)n(Cc1ccc(Cl)cc1)c(=O)n2C the results were D1 potentiator 2, Epigenetic reg -1%, D1 ag -2, TRHR enhancer 11, D1 antag -33* and TRHR agonist -1.
For CCOC(=O)N1CCN(C(=O)c2oc3ccc(S(=O)(=O)N4CCOCC4)cc3c2C)CC1 the results were D1 potentiator -9, Epigenetic reg -1%, D1 ag 25, TRHR enhancer 34*, D1 antag -18 and TRHR agonist -1.
CC1CCCCN1CCCNC(=O)c1ccc(Cc2nc3ccccc3[nH]2)cc1 (centres undefined) was read as Epigenetic reg -1%.
For Cc1cc(C)cc(NCc2cc(=O)oc3cc(-c4ccccc4)c(O)cc23)c1 the results were D1 potentiator -2, Epigenetic reg -1%, D1 ag 1, TRHR enhancer 3, D1 antag -4 and TRHR agonist 1.
O=C(Nc1cccc(Br)c1)Nc1nc2c(s1)CCCCCC2 was read as D1 potentiator -1, Epigenetic reg 17%, D1 ag 15, TRHR enhancer 4, D1 antag -15 and TRHR agonist 1.
CCN1C(=NCCc2c[nH]c3ccccc23)N[C@@H](c2ccccc2)C(C(=O)OC)=C1C was read as D1 potentiator -4, D1 ag 49*!, TRHR enhancer 2, D1 antag -9 and TRHR agonist 3.
For CCOc1ccc2nc(N3CCCC(C(=O)Nc4ccc(OC)c(Cl)c4)C3)sc2c1 (centres undefined) the results were D1 potentiator -5, Epigenetic reg 0%, D1 ag 0, TRHR enhancer -3, D1 antag 3 and TRHR agonist 0.
CCN(CC)CCN(C(=O)c1ccco1)c1nc2c(C)c(C)ccc2s1 was read as D1 potentiator -3, Epigenetic reg -1%, D1 ag 19, TRHR enhancer 38*, D1 antag 4 and TRHR agonist -1.
Screening CCCN(CCC)CC(O)Cn1cc(/C=C/C(=O)c2cccs2)c2ccccc21 (centres undefined) returned D1 potentiator -6, Epigenetic reg inconclusive, D1 ag 94*, TRHR enhancer 9, D1 antag -21 and TRHR agonist 8.
Screening COc1ccc(-c2noc(CSCC(=O)Nc3ccc(C)cc3Br)n2)cc1OC returned D1 potentiator 4, Epigenetic reg 1%, D1 ag -2, TRHR enhancer -7, D1 antag -6 and TRHR agonist -1.
Screening CC(C)(C)c1ccccc1Nc1nc(C#N)nc(NC2CCCC2)n1 returned D1 potentiator 9, D1 ag 3, TRHR enhancer 0, D1 antag 5 and TRHR agonist -2.
For COc1ccc(/C=N/NC(=O)CNC(=O)/C=C/c2ccco2)cc1OC the results were D1 potentiator -3, D1 ag 1, TRHR enhancer 7, D1 antag 15 and TRHR agonist -1.
NCC1O[C@@H](OC2C(N)C[C@H](N)[C@@H](O[C@H]3OC(CO)C(O)C(N)C3O)C2O)C(O)C(O)C1O (some centres undefined) was read as Epigenetic reg 0%.
CCN(CC)CCCNC(=O)CCCn1ncn2c(cc3occc32)c1=O was read as D1 potentiator -5, Epigenetic reg 2%, D1 ag -1, TRHR enhancer 3, D1 antag 16 and TRHR agonist 0.
`O=C(COc1ccc([N+](=O)[O-])cc1)N1CCC(c2nc3ccccc3s2)CC1` gave D1 potentiator -1, Epigenetic reg -1%, D1 ag 7, TRHR enhancer -3, D1 antag -82* and TRHR agonist 0.
CCc1ccc(C2c3c(n[nH]c3C)C(=O)N2c2ccc(C)cc2)cc1 (centres undefined) was read as D1 potentiator 6, Epigenetic reg -1%, D1 ag 0, TRHR enhancer 2, D1 antag -11 and TRHR agonist 0.
For CCOc1ccc(CNC(=O)Cn2nc(C)n3cccc3c2=O)cc1 the results were D1 potentiator -2, Epigenetic reg -2%, D1 ag 0, TRHR enhancer 3, D1 antag -3 and TRHR agonist 1.
For CCOc1ccc(CNC(=O)c2c(C)nn(-c3ccc(F)cc3)c2-n2cccc2)cc1 the results were D1 potentiator 0, Epigenetic reg 0%, D1 ag 15, TRHR enhancer 5, D1 antag -13 and TRHR agonist 2.
CC(=O)N1CCC2(CC1)OC(=O)C(C)=C2C(=O)Nc1cccc(Cl)c1C was read as D1 potentiator 0, Epigenetic reg -1%, D1 ag -2, TRHR enhancer -6, D1 antag 2 and TRHR agonist 2.
For CCCN(C(=O)c1sc2nc3n(c(=O)c2c1C)CCCC3)c1ccccc1C the results were D1 potentiator 1, Epigenetic reg 1%, D1 ag 3, TRHR enhancer 1, D1 antag 5 and TRHR agonist 0.
For COc1ccc(OC)c(NC(=O)c2ccc(CN3CCc4ccccc4C3)cc2)c1 the results were D1 potentiator -2, D1 ag 1, TRHR enhancer 0, D1 antag -1 and TRHR agonist 0.
`CCCNc1nc(N)nc(-c2cc(Cl)ccc2OC)n1` gave D1 potentiator 0, Epigenetic reg -1%, D1 ag 3, TRHR enhancer 5, D1 antag 2 and TRHR agonist 0.
